Test results as given in PubChem BioAssay.
Results filed as inconclusive are left out. Calls of active or inactive are those of the source. Unless noted, no cut-off is given here; in the data, nearly all actives have AC50 up to about 26 µM.

Experiments:
[1] = viability loss in pontine glioma line – cell-based, SU-DIPG-XVII, MIPE5.0, CellTiter-Glo, qHTS, dose response (AID 1347060); conditions: CellTiter-Glo ATP luminescence;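 for AC50: cells exposed to compound for 48 hours before viability readout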
[2] = viability loss in pontine glioma line – cell-based, SU-DIPG-XXV, MIPE5.0, CellTiter-Glo, qHTS, dose response (AID 1347065); conditions: CellTiter-Glo ATP luminescence;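 note: cells exposed to compound for 48 hours before ATP readout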
[3] = JHH-DIPG-1 glioma cell viability, MIPE5.0 library, CellTiter-Glo luminescence, qHTS (AID 1347067); conditions: JHH-DIPG-1 glioma viability, CellTiter-Glo ATP luminescence;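 note: cells exposed to compound for 48 hours before readout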
[4] = growth inhibition of DIPG cells – cell-based, MIPE5.0 library, qHTS (AID 1347068; cut-off not given, nearly all actives have IC50 up to about 30 µM;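 for IC50: cells exposed to compound for 48 hours before viability readout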); conditions: SU-DIPG-XXV viability
[5] = viability loss with induced miR-34 in A549 – imaging, A549 dox-inducible miR-34, nuclei and caspase counts, primary screen (AID 1347080;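 active = compounds whose cell count with miR-34 switched on is under 0.7 times the count with it off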); conditions: A549 miR-34 inducible, Hoechst nuclei count, 48 h
[6] = MELAS cybrid and Rieske KO viability enhancers – cell-based, MELAS cybrids, Rieske KO mouse fibroblasts, CellTiter-Glo, primary screen (AID 1508586;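 active = mean z-score across replicates of 1.96 or higher in either the MELAS or the Rieske mutant cell line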;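 note: z relative to plate mean and SD of compound and empty wells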); conditions: low glucose
[7] = blockers of cellular phospholipid synthesis – cell-based, LOPAC library, screen 4, primary screen (AID 1347384; call rule not given here); conditions: animal cells, phospholipid biosynthesis inhibition screen; at 10 µM
[8] = galactose survival enhancers in mitochondrial complex I cybrids – cell-based, galactose medium, ATP luminescence, primary screen (AID 1645843;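 active = z-score of at least 1.8 in each of two replicates, scored against plate mean and spread of sample wells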;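 note: positive z means more ATP and so rescue of galactose-driven cybrid death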); conditions: complex I mutant cybrid cells, 72 h, stronger effect = higher value
[9] = stronger effect = lower value, cell number ratio, induced over uninduced
[10] = measured here: relative caspase fold change +Dox/-Dox
[11] = measured here: total cells with miR-34 induction, stronger effect = lower value
[12] = measured here: total cells without miR-34 induction

Q: Which AC50 [1] does the source give for `CCN(C)S(=O)(=O)Nc1ccc(F)c(C(=O)c2c[nH]c3ncc(-c4cnc(C5CC5)nc4)cc23)c1F` here?
A: Its AC50 is 14.8 µM (active).

Q: And the AC50 [2]?
A: Its AC50 is 7.42 µM (active).

Q: And the AC50 [3]?
A: Its AC50 is 16.6 µM (active).

Q: And the IC50 [4]?
A: The IC50 was 16.6 µM (active).

Q: With `Cn1nccc1Nc1nccc(-c2cc3c(s2)C(C)(C)N(CCN2CCOCC2)C3=O)n1` as the molecule, how does the AC50 [1] read?
A: The AC50 was 5.25 µM (active).

Q: And the AC50 [2]?
A: Its AC50 is 10.5 µM (active).

Q: What about the AC50 [3] of the same molecule?
A: The AC50 was 2.09 µM (active).

Q: What about the outcome [4] of the same molecule?
A: Its outcome is “inactive”.

Q: What does the source list for `COCCNCc1ccc(-c2cc3nccc(Oc4ccc(NC(=S)NC(=O)Cc5ccc(F)cc5)cc4F)c3s2)nc1`?
A: AC50 [1]: 7.42 µM (active); AC50 [2]: 4.17 µM (active); AC50 [3]: 7.42 µM (active); IC50 [4]: 9.34 µM (active)

Q: Which outcome [1] does the source give for `O=C(O)c1cnn(-c2nc3cc(OC(F)(F)F)c(Cl)cc3[nH]2)c1` here?
A: The outcome was “inactive”.

Q: What about the outcome [2] of the same molecule?
A: Its outcome is “inactive”.

Q: What about the outcome [3] of the same molecule?
A: The outcome was “inactive”.

Q: What about the outcome [4] of the same molecule?
A: The outcome was “inactive”.

Q: For `O=C(Nc1nccs1)C(c1cc(F)ccc1O)N1Cc2ccccc2C1=O` (stereo not drawn), which outcome [1] is on record?
A: Its outcome is “inactive”.

Q: And the outcome [2]?
A: Its outcome is “inactive”.

Q: What about the outcome [3] of the same molecule?
A: Its outcome is “inactive”.

Q: And the outcome [4]?
A: Its outcome is “inactive”.

Q: For `O=C(NCC(=O)N1CC[C@H](NC2CCC(O)(c3ccc(-c4ncccn4)cn3)CC2)C1)c1cccc(C(F)(F)F)c1` (stereo partly drawn), which outcome [1] is on record?
A: Its outcome is “inactive”.

Q: And the outcome [2]?
A: The outcome was “inactive”.

Q: And the outcome [3]?
A: The outcome was “inactive”.

Q: What about the outcome [4] of the same molecule?
A: Its outcome is “inactive”.

Q: For `C[C@H]1CNC(=O)c2cnn3ccc(nc23)N[C@H](C)c2cc(F)ccc2O1`, which AC50 [1] is on record?
A: Its AC50 is 1.05 µM (active).

Q: And the AC50 [2]?
A: The AC50 was 0.934 µM (active).

Q: And the AC50 [3]?
A: Its AC50 is 1.48 µM (active).

Q: And the IC50 [4]?
A: Its IC50 is 2.95 µM (active).

Q: For `COCCNc1cc(NC(=O)N2CCCc3cc(CN4CCN(C)CC4=O)c(C=O)nc32)ncc1C#N`, which outcome [1] is on record?
A: The outcome was “inactive”.

Q: And the outcome [2]?
A: The outcome was “inactive”.

Q: And the outcome [3]?
A: Its outcome is “inactive”.

Q: And the outcome [4]?
A: The outcome was “inactive”.

Q: What does the source list for `O=C([O-])C[O-].[Pt+2]`?
A: outcome [1]: inactive; outcome [2]: inactive; outcome [3]: inactive; outcome [4]: inactive

Q: What does the source list for `N[C@@H](CCC(=O)O)C(=O)N[C@@H](Cc1c[nH]c2ccccc12)C(=O)O`?
A: outcome [1]: inactive; outcome [2]: inactive; outcome [3]: inactive; outcome [4]: inactive

Q: Which results are given for `O=C1OC2(CCC(C(=O)Nc3ccn(-c4ccccc4F)n3)CC2)c2cnccc21` (stereo not drawn)?
A: outcome [1]: inactive; outcome [2]: inactive; outcome [3]: inactive; outcome [4]: inactive

Q: With `CCO[C@@H]1OC(=O)C[C@@H]1NC(=O)[C@@H]1CCCN2C(=O)CC[C@H](NC(=O)c3nccc4ccccc34)C(=O)N12` as the molecule, how does the outcome [1] read?
A: Its outcome is “inactive”.

Q: What about the outcome [2] of the same molecule?
A: Its outcome is “inactive”.

Q: And the outcome [3]?
A: Its outcome is “inactive”.

Q: And the outcome [4]?
A: The outcome was “inactive”.

Q: Which outcome [1] does the source give for `COc1cccc(-c2c(C)n(Cc3c(F)cccc3C(F)(F)F)c(=O)n(C[C@H](NCCCC(=O)O)c3ccccc3)c2=O)c1F` here?
A: Its outcome is “inactive”.

Q: What about the outcome [2] of the same molecule?
A: The outcome was “inactive”.

Q: What about the outcome [3] of the same molecule?
A: Its outcome is “inactive”.

Q: And the outcome [4]?
A: The outcome was “inactive”.

Q: Which results are given for `COc1cc2c(NC3CCN(C)CC3)nc(N3CCCN(C)CC3)nc2cc1OCCCN(C)C`?
A: outcome [1]: inactive; outcome [2]: inactive; outcome [3]: inactive; outcome [4]: inactive

Q: For `Cc1cc(N2CCOCC2)ccc1Nc1nc(NC2CCCCC2)c2[nH]cnc2n1`, which AC50 [1] is on record?
A: The AC50 was 2.35 µM (active).

Q: And the AC50 [2]?
A: The AC50 was 7.42 µM (active).

Q: What about the AC50 [3] of the same molecule?
A: The AC50 was 14.8 µM (active).

Q: What about the IC50 [4] of the same molecule?
A: The IC50 was 20.9 µM (active).

Q: And the fold change [5, 9]?
A: The fold change was 0.907 (inactive).

Q: And the fold change [5, 10]?
A: The fold change was 0.505.

Q: What about the cell count [5, 11] of the same molecule?
A: Its cell count is 3720.

Q: What about the cell count [5, 12] of the same molecule?
A: Its cell count is 4100.

Q: And the z-score ([6]; MELAS cybrid survival, CellTiter-Glo 48 h, stronger effect = higher value)?
A: The z-score was -0.538 (inactive).

Q: And the z-score ([6]; Rieske KO mouse fibroblast survival, CellTiter-Glo 72 h)?
A: Its z-score is -2.79.

Q: Which results are given for `CC(C)(CO)n1cc(C(=O)c2cncc(NC(=O)Cc3ccc(Cl)cn3)c2)c2cnc(N)nc21`?
A: outcome [1]: inactive; outcome [2]: inactive; outcome [3]: inactive; outcome [4]: inactive

Q: Which results are given for `CC(C)[C@](O)(c1ccc2cc(OC(F)F)c(OC(F)F)cc2c1)c1cn[nH]n1`?
A: outcome [1]: inactive; outcome [2]: inactive; outcome [3]: inactive; outcome [4]: inactive

Q: With `O=C(Nc1ccc2c(c1)CCN(Cc1ncn[nH]1)C2)c1ccccc1-c1ccc(C(F)(F)F)cc1` as the molecule, how does the outcome [1] read?
A: Its outcome is “inactive”.

Q: What about the outcome [2] of the same molecule?
A: Its outcome is “inactive”.

Q: And the outcome [3]?
A: The outcome was “inactive”.

Q: What about the outcome [4] of the same molecule?
A: Its outcome is “inactive”.

Q: And the fold change [5, 9]?
A: The fold change was 1.03 (inactive).

Q: What about the fold change [5, 10] of the same molecule?
A: The fold change was 1.06.

Q: What about the cell count [5, 11] of the same molecule?
A: The cell count was 8100.

Q: What about the cell count [5, 12] of the same molecule?
A: The cell count was 7840.

Q: And the outcome [7]?
A: Its outcome is “inactive”.

Q: What about the z-score [8] of the same molecule?
A: The z-score was 0.755 (inactive).

Q: For `CN1CCN(C2CCC(n3cc(-c4ccc(Oc5ccccc5)cc4)c4c(N)ncnc43)CC2)CC1` (stereo not drawn), which AC50 [1] is on record?
A: Its AC50 is 1.48 µM (active).

Q: What about the AC50 [2] of the same molecule?
A: The AC50 was 1.86 µM (active).

Q: And the AC50 [3]?
A: Its AC50 is 7.42 µM (active).

Q: What about the IC50 [4] of the same molecule?
A: The IC50 was 8.33 µM (active).

Q: Which AC50 [1] does the source give for `CCn1c(=O)c(-c2ccc(Cl)cc2Cl)cc2cnc(Nc3ccc(N4CCNCC4)c(F)c3)nc21` here?
A: The AC50 was 0.59 µM (active).

Q: What about the AC50 [2] of the same molecule?
A: Its AC50 is 0.59 µM (active).

Q: And the outcome [3]?
A: Its outcome is “inactive”.

Q: What about the outcome [4] of the same molecule?
A: Its outcome is “inactive”.

Q: What does the source list for `Cc1ccc(-c2nn(C(C)(C)CNC(=O)c3ccncc3)c3ncnc(N)c23)cc1`?
A: AC50 [1]: 10.5 µM (active); AC50 [2]: 13.2 µM (active); AC50 [3]: 13.2 µM (active); IC50 [4]: 14.8 µM (active)

Q: What does the source list for `C=CC(=O)N1CCC[C@H](n2c(=O)n(-c3ccc(Oc4ccccc4)cc3)c3c(N)ncnc32)C1`?
A: AC50 [1]: 0.59 µM (active); AC50 [2]: 7.42 µM (active); AC50 [3]: 0.742 µM (active); outcome [4]: inactive

Q: Which AC50 [1] does the source give for `C=CC(=O)Nc1cccc(C)c1Nc1ncc2cc(-c3c(Cl)c(OC)cc(OC)c3Cl)ccc2n1` here?
A: Its AC50 is 14.8 µM (active).

Q: What about the AC50 [2] of the same molecule?
A: The AC50 was 9.34 µM (active).

Q: And the AC50 [3]?
A: Its AC50 is 13.2 µM (active).

Q: What about the IC50 [4] of the same molecule?
A: The IC50 was 9.34 µM (active).

Q: Which outcome [1] does the source give for `Cc1cc(C)c(S(=O)(=O)N(CCc2cccc(Br)c2)Cc2ccc(-c3cccc(S(C)(=O)=O)c3)cc2)c(C)c1` here?
A: The outcome was “inactive”.

Q: And the outcome [2]?
A: The outcome was “inactive”.

Q: What about the outcome [3] of the same molecule?
A: The outcome was “inactive”.

Q: What about the outcome [4] of the same molecule?
A: Its outcome is “inactive”.
